PubChem BioAssay (NCI)
Compounds without any hit were thinned out: in the full panel of roughly 79,000, 15% have a hit. Active and inactive are the calls of the source. Cut-off read from the data, not from the text of the source: active = growth inhibition above about 70%; inactive = the rest.

Key:
[1] = NCI Yeast Anticancer Drug Screen. Data for the rad50 strain (AID 155);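 note: 0% = growth of vehicle-only cultures of the same strain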; settings: S. cerevisiae rad50 strain growth inhibition; at 50.0 µM; hits give high values
Outline: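 Inhibition values express reduced yeast growth in compound-treated cultures relative to vehicle-treated controls.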

[2] = NCI Yeast Anticancer Drug Screen. Data for the mec2-1 strain (AID 157); settings: S. cerevisiae mec2-1 strain, at 50.0 µM, hits give high values
Outline: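 Cells of the genetically defined mec2-1 yeast strain are incubated with test compound. Inhibition of growth is calculated against vehicle-treated controls.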

[3] = NCI Yeast Anticancer Drug Screen. Data for the sgs1 mgt1 strain (AID 161);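 note: 0% = growth of cultures given vehicle only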; settings: S. cerevisiae sgs1 mgt1 strain, at 50.0 µM, hits give high values
Outline: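 Genetically altered yeast, compound exposure, growth inhibition relative to vehicle.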

[4] = NCI Yeast Anticancer Drug Screen. Data for the cln2 rad14 strain (AID 165);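 note: 0% = growth equal to vehicle treated cultures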; settings: S. cerevisiae cln2 rad14 strain, at 50.0 µM, hits give high values
Outline: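 The screen exposed genetically defined yeast (cln2 rad14) to test compounds and scored growth inhibition relative to vehicle-treated controls.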

[5] = NCI Yeast Anticancer Drug Screen. Data for the bub3 strain (AID 167); settings: S. cerevisiae bub3 mutant strain, at 50.0 µM, hits give high values
Outline: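 Steps: expose the mutant yeast strain to compound; grow alongside vehicle-treated cultures; measure growth; express inhibition against the vehicle cultures.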

[6] = NCI Yeast Anticancer Drug Screen. Data for the mlh1 rad18 strain (AID 175); settings: S. cerevisiae mlh1 rad18 strain growth inhibition; at 50.0 µM; hits give high values
Outline: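 Compound-treated yeast growth, normalised to vehicle controls. Strain bears defined DNA repair mutations.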

Measured: growth inhibition

CCCC1c2c(cc(=O)[nH]c2O)C(=O)N1Cc1ccccc1 (configuration not stated)
inactive: [1] -10.2% | [2] -16.5% | [3] -14.4% | [4] 17.8% | [5] -17.6% | [6] -0.9%

CCOC(CN=Cc1ccc2c(c1)Sc1ccccc1O2)OCC
active: [1] 73.1% | [3] 88.2% | [6] 89.5%
inactive: [2] 46.1% | [4] 55.2% | [5] 64.8%

COc1ccc(OC)c(N=Cc2cccs2)c1
inactive: [1] 14.6% | [2] 5.95% | [3] 20.9% | [4] 15.1% | [5] 16.2% | [6] 22.1%

BrCCCC1CCCCC1
inactive: [1] -23.6% | [2] -41.7% | [3] -13.2% | [4] 2.1% | [5] -14.6% | [6] -14.7%

O=c1[nH]n(Cc2ccccn2)c2ccc([N+](=O)[O-])cc12
inactive: [1] 4.1% | [2] -7.8% | [3] -26.8% | [4] 0.95% | [5] 6.45% | [6] -14.2%

COc1ccc2ccc3c(c2c1)C(=O)C(CC(N)=O)C3 (configuration not stated)
inactive: [1] 1.75% | [2] 1.2% | [3] -10.7% | [4] 0.4% | [5] -4.1% | [6] 15%

CC1=CC(O)(Cc2ccccc2)CC(C)(C)C1 (configuration not stated)
inactive: [1] 2.1% | [2] -36.2% | [3] -17.9% | [4] -0.9% | [5] -27.9% | [6] -28.9%

ClC(Cl)(Cl)C(c1ccc(Br)cc1)c1ccc(Br)cc1
inactive: [1] -18.1% | [2] -29.5% | [3] 1.15% | [4] -43.3% | [5] 16.8% | [6] -0.25%

O=C(NNc1ccccc1)NNc1ccccc1
inactive: [1] 32.8% | [2] 21.4% | [3] 45.3% | [4] 46.3% | [5] 20.8% | [6] 29.8%

NC(=O)C1CC(O)CC(C(N)=O)O1 (configuration not stated)
inactive: [1] -6.75% | [2] 8.3% | [3] -9.55% | [4] 3.4% | [5] -2.35% | [6] -23.9%

CSC(=O)Oc1ccc([N+](=O)[O-])cc1
inactive: [1] 6.25% | [2] 1.55% | [3] -6.7% | [4] -38.3% | [5] 12.5% | [6] -2.9%

C=C1CC(OC(C)=O)/C=C(/C)CCC(C(C)(C)O)CC1O (configuration not stated)
inactive: [1] 6.7% | [2] -32% | [3] -11.2% | [4] 7.65% | [5] -8% | [6] -20.9%

O=C(O)c1cc2cc(O)ccc2[nH]1
inactive: [1] 2.6% | [2] 3.6% | [3] 20.9% | [4] 3% | [5] 10.4% | [6] -5.25%

COc1ccc2c(=O)c(O)c(-c3ccc(OC)c(OC)c3)oc2c1
inactive: [1] 12.7% | [2] 5.35% | [3] -18.6% | [4] -9.1% | [5] -1.25% | [6] 18.4%

COC(=NC(C)C)NC(C)C
inactive: [1] 6.3% | [2] -17.2% | [3] 5.65% | [4] 14.2% | [5] 5.4% | [6] 14.4%

C=C(C)COc1c(C)c(C)c(OCC(C)C)c(C)c1C
inactive: [1] -4.35% | [2] 9.75% | [3] -0.75% | [4] -8.75% | [5] 3.2% | [6] -10.9%

CN(C)CCNC(=O)c1ccc(Cl)c2cc3ccccc3nc12
inactive: [2] 66.3% | [3] 58% | [4] 50.7% | [5] 15.7%
active: [1] 83.3% | [6] 85.8%

Cc1cc2c(c(C(=O)NCC(=O)O)c1)Oc1c(cc(C)cc1C(=O)NCC(=O)O)S2
inactive: [1] -17% | [2] 20.1% | [3] -4.95% | [4] 14.8% | [5] -29.9% | [6] 20.9%

CN(C)c1ccc(/C=N/NC(=O)c2ccccc2NC(=O)C2CC2)cc1
inactive: [1] -11.4% | [2] 1.4% | [3] 27% | [4] -18.8% | [5] 24.8% | [6] 26.6%

Nc1ccc(N2N=C(N3CCCC3)CC2=O)cc1
inactive: [1] -26.6% | [2] -48.8% | [3] -10.8% | [4] 1.2% | [5] -12.7% | [6] -23.4%

COc1cc(C=O)cc(NC(C)=O)c1OC(C)=O
inactive: [1] 6.55% | [2] 0.3% | [3] 4.85% | [4] -4.85% | [5] 24.9% | [6] 9.95%

Cc1cccc(N2CCN(c3ccc4nonc4c3[N+](=O)[O-])CC2)c1
inactive: [1] -5.05% | [2] -4.4% | [3] -9.9% | [4] -13% | [5] -13.9% | [6] -15.3%

CCN(CC)c1nc(NNS(=O)(=O)c2ccccc2)nc(N(CC)CC)n1
inactive: [1] -3.6% | [2] -5.2% | [3] 4.3% | [4] -13.1% | [5] -4.3% | [6] 11%

Cc1cc2nc3c(C(OC4OC(CO)C(O)C(O)C4O)C(O)CO)nn(-c4ccccc4)c3nc2cc1C (configuration not stated)
inactive: [1] -23% | [2] -13.8% | [3] -35.1% | [4] 0.25% | [5] -26.9% | [6] 0.75%

N#C/C(=C(/N)N1CCOCC1)N1CCOCC1
inactive: [1] -18.4% | [2] -8.95% | [3] -9.15% | [4] -13.6% | [5] 16.1% | [6] -4.2%

CCCC(CCC)C(=O)[O-].CCCC(CCC)C(=O)[O-].CCCC(CCC)C(=O)[O-].CCCC(CCC)C(=O)[O-].[Cu+2].[Cu+2]
inactive: [1] 1.4% | [2] 13.4% | [3] -2.8% | [4] 19.9% | [5] 20% | [6] 14.2%

O=C1c2ccccc2C(=O)N1CCn1[nH]c(=O)c2ccccc2c1=O
inactive: [1] -3.25% | [2] -10.4% | [3] -6.55% | [4] 8.9% | [5] -3.6% | [6] 14.1%

O=C(Nc1cc(Cl)c(Oc2ccc(Cl)cc2)cc1S(=O)(=O)O)Nc1cccc(Cl)c1Cl
active: [1] 99% | [2] 99.5% | [3] 99.6% | [4] 98.2% | [5] 98.7% | [6] 99.4%

CCC1SC(C)C(=O)NC1=O (configuration not stated)
inactive: [1] -14.8% | [2] 3.9% | [3] -0.7% | [4] -14.3% | [5] -8.2% | [6] 37.1%

Cc1ccccc1N=Nc1c(O)n(-c2ccccc2)c(=S)n(-c2ccccc2)c1=O
inactive: [1] 43.5% | [2] 0.9% | [3] 28.6% | [4] -18.9% | [5] 2.2% | [6] 14.4%

CC(NC(=O)OCC[P+](c1ccccc1)(c1ccccc1)c1ccccc1)C(=O)O (configuration not stated)
inactive: [1] -14.2% | [2] -4.35% | [3] -11.6% | [4] 3.45% | [5] -27.1% | [6] -55.2%

CCCC(CCCC(=O)O)C(=O)O (configuration not stated)
inactive: [1] -4% | [2] -9.8% | [3] 0.95% | [4] -8.2% | [5] 11.9% | [6] 6.1%

O=C(O)CCc1c[nH]c(=S)[nH]1
inactive: [1] 10% | [2] 3.75% | [3] -5.85% | [4] -11.6% | [5] -1.7% | [6] -1.7%

COc1cc(-c2ccc(Br)[nH]2)[nH]c1C=NCC(C)C
active: [1] 78.5% | [2] 78.5% | [3] 78.8% | [4] 78.2% | [6] 86.7%
inactive: [5] 69%

CCc1cccc(CC)c1Nc1nc(C)nc2c1cnn2C
inactive: [1] -3.55% | [2] -1.85% | [3] 5.55% | [4] -40.1% | [5] 5.35% | [6] 3.95%

O=C(Nc1ccc(Cl)cc1)c1ccc(Cl)cc1Cl
inactive: [1] -11.8% | [2] 10.7% | [3] -2.5% | [4] -39.1% | [5] 13.7% | [6] -0.15%

c1cnc2[nH]cnc2n1
inactive: [1] 2.3% | [2] 0.6% | [3] -3.3% | [4] 5.75% | [5] 4.85% | [6] -10.1%

CC1(C)OC2COC3OC(C)(C)OC3(CO)C2O1 (configuration not stated)
inactive: [1] -1.7% | [2] -17.8% | [3] -6.1% | [4] -4.9% | [5] 20.5% | [6] 5.15%

CN(CC(=O)O)c1ccc([N+](=O)[O-])cc1[N+](=O)[O-]
inactive: [1] 8.75% | [2] 8.55% | [3] 10.4% | [4] 52.9% | [5] 26.4% | [6] -1.15%

COc1cccc(-c2nc(-c3cnccn3)n(Cc3ccccc3)n2)c1
inactive: [1] -49.1% | [2] -60.7% | [3] -59.8% | [4] -22% | [5] -46.5% | [6] -38.8%

NC(CSS(=O)(=O)O)=NCCSS(=O)(=O)O
inactive: [1] -20.4% | [2] -12.4% | [3] -3.45% | [4] 7.45% | [5] -2.4% | [6] 3.95%

C/C(=N/NC(N)=O)C1c2ccccc2Cc2ccccc21
inactive: [1] 18.1% | [2] -2.25% | [3] 4.85% | [4] -0.3% | [5] 16.9% | [6] -8.15%
